In PubChem BioAssay AID709 (SRMLSC, 2007) one finds fluorescence fold increase data, which are given here for 75 compounds.

Structures are written as SMILES. The campaign covered roughly 65,000 compounds. About 3,600 (5.5%) were called active. This is one part of a sample in which actives are shown more often than they occur. Unmarked numbers belong to inactive results.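 The calls were made as follows: active = at 10 µM, mean starting fluorescence two-fold or more over control wells; inactive = the rest.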

This test is described as follows: intrinsic fluorescence of library compounds, ex339/em460 – biochemical, MLSMR library, data from DPM-DC assay, artefact control, profiling panel (AID 709).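 Also: signal is the first read of a kinetic run.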 The conditions noted are these: compound autofluorescence, ex339/em460 nm, NADH buffer; at 10 µM; stronger effect = higher value; 1 = no-compound wells, NADH background.
Turning to `COc1ccc(C2/C(=C(/O)c3ccc(OC(C)C)cc3)C(=O)C(=O)N2CCCN2CCOCC2)cc1` (stereo not given), the fluorescence fold increase is 1.01. For `COC(=O)C(C)Sc1ccc2nnc(-c3cccc(F)c3)n2n1` (stereo not given) the value was 2.06 (active); for `Fc1ccc2[nH]c3c(N4CCN(Cc5ccc6c(c5)OCO6)CC4)ncnc3c2c1`, 1.38.

As to `Cc1coc2c(O)cc3c(c12)OC1(N2CCCCC2)C(=O)NCCCC31` (stereo not given), the fluorescence fold increase was 1.1. Regarding `O=C(NCCN1CCOCC1)[C@H](Cc1ccccc1)N1C(=O)c2ccccc2C1=O`, the fluorescence fold increase is 2.12 (active). `CN(C(=O)COc1ccccc1)c1nnc(-c2ccncc2)s1`: the fluorescence fold increase was 5 (active). Regarding `c1ccc(CSc2nnc(-c3ccco3)n2Cc2ccccc2)cc1`, the fluorescence fold increase is 1.15. For `COc1cc(NC(=O)N2CCOCC2)cc(OC)c1` the value was 1.07; for `CCOc1ccc2cc(C#N)c(SCC(=O)OC)nc2c1`, 1.95; for `Cc1ccc(C)c(NC(=O)CSc2nnc(Cc3cccn3C)n2-c2ccc(F)cc2)c1`, 1.08. `CCOC(=O)N1CCN(C(=O)c2cc3c(ccc4ccccc43)oc2=O)CC1`: the fluorescence fold increase is 3.93 (active). Take `Cn1nnnc1SCc1cc(=O)[nH]c2ccccc12`: the fluorescence fold increase is 1.06. Consider `CN1c2ccccc2-c2nc3ccccc3n2C1c1ccco1` (stereo not given), for which the fluorescence fold increase was 2.31 (active).

Take `COc1ccc2nc(N3CCCC(O)C3)c(C#N)cc2c1` (stereo not given): the fluorescence fold increase is 2.58 (active). In the case of `COc1nc(Oc2ccc(=O)n(C)n2)nc(N(C)C)n1`, the fluorescence fold increase was 1.04. `CC(C)(C)c1nc(NCC2CCCO2)c2nnn(Cc3ccccc3)c2n1` (stereo not given): the fluorescence fold increase is 1.16. On to `O=C(Nc1ccc(-c2nnc(-c3ccccc3)o2)cc1)c1ccc(Br)o1`, for which the fluorescence fold increase was 1.45. For `COc1ccccc1N1CCN(C(=O)c2cc3c(-c4ccc(Cl)cc4)nn(C)c3s2)CC1`, the fluorescence fold increase is 1.07.

For `CCn1ncc(C2=NOC(C(=O)N3CCN(c4ccccc4)CC3)C2)c1C` (stereo not given), the fluorescence fold increase was 1.14. Take `CCCS(=O)(=O)N1CCCC(C(=O)N2CCN(c3ccccc3)CC2)C1` (stereo not given): the fluorescence fold increase is 1.11. Regarding `CCCn1c(=O)c2[nH]c(C3CCCC3)nc2n(CCC)c1=O`, the fluorescence fold increase is 1.03.

For `COc1cccc(-c2nc3cc(C)ccc3o2)c1`, the fluorescence fold increase is 1.2. For `CCOc1cc2c(cc1OCC)C(C(=O)O)C(c1ccc(OC)c(O)c1)N(C)C2=O` (stereo not given) the value was 1.02; for `Fc1ccccc1CCNc1nnnn1-c1ccccc1`, 1.11; for `O=C(CN1C(=O)C2C3C=CC(C3)C2C1=O)NCCc1ccccc1Cl` (stereo not given), 1.05. Take `Cc1ccc(NC(=O)CCN2CCc3ccccc3C2)cc1`: the fluorescence fold increase was 1.02.

For the compound `CCCC(C(=O)NCc1ccco1)N(C(=O)CNS(=O)(=O)c1ccccc1)C1CCCC1` (stereo not given), the fluorescence fold increase is 1. For `c1ccc(Nc2n[nH]nc2-c2ccccc2)cc1` the value was 1.07; for `OCc1n[nH]c(CO)n1`, 1.04.

Take `CCCCNC(=O)c1c[nH]c2ccc(S(=O)(=O)Nc3ccc(OCC)cc3)cc2c1=O`: the fluorescence fold increase is 1.15. For `COc1cccc(C(=O)c2cc3ccc(O)cc3oc2=O)c1` the value was 1.05; for `CC12CN3CC(C)(CN(C1)C3c1ccc(Cl)cc1Cl)C2=O` (stereo not given), 1.04; for `COC(=O)c1sc(=S)n(-c2ccccc2)c1N`, 1.02. As for `N#C/C=C1\Sc2ccccc2C(=O)N1CC(=O)N1CCN(S(=O)(=O)c2ccccc2)CC1`, the fluorescence fold increase is 1.1. For the compound `Cc1cc(=O)n(C)c(=O)n1CCCNc1ccccc1`, the fluorescence fold increase was 1.05.

On to `Cc1cccc(N(CC(O)CN(C)C)S(=O)(=O)c2ccccc2)c1` (stereo not given), for which the fluorescence fold increase was 1.08.

On to `Cn1cccc1Cc1nnc(SCC(=O)NCCc2ccccc2)n1-c1ccc(F)cc1`, for which the fluorescence fold increase was 1.12. For `CCCCCC(=O)Nc1ccc2oc(-c3ccncc3)nc2c1` the value was 3.72 (active). `COc1ccc2oc(=O)c(C(=O)O)cc2c1`: the fluorescence fold increase was 3.98 (active). Consider `CN(C)Cc1c(O)ccc2occ(C(O)c3ccccc3)c12` (stereo not given), for which the fluorescence fold increase is 1.03. `c1coc(CNc2ncnc3ccccc23)c1`: the fluorescence fold increase is 1.1. Turning to `COc1ccc(-c2cc3ccc(OCc4nn[nH]n4)cc3oc2=O)cc1`, the fluorescence fold increase was 3.01 (active). As to `Cc1cccc(N2CC(C)Cn3c2nc2c3c(=O)n(CC(=O)OCc3ccccc3)c(=O)n2C)c1` (stereo not given), the fluorescence fold increase was 1.1. On to `Cc1cn(C2C=CC(CO)O2)c(=O)[nH]c1=O` (stereo not given), for which the fluorescence fold increase was 1.07. As for `Cn1c(=NC(=O)c2ccco2)sc2cccc(F)c21`, the fluorescence fold increase was 1.85. Take `CCCCC(=O)Nc1ccc(C(=O)NCCCn2ccnc2)cc1`: the fluorescence fold increase is 1.13.

With `CCOC(=O)C1CCN(C(=O)CSc2cc(=O)n(C)c3ccccc23)CC1`, the fluorescence fold increase was 1.32.

As for `N#CCSc1nc2ccccc2c(=O)n1-c1ccccc1`, the fluorescence fold increase was 1.11. On to `c1ccc2cc3[nH]c(CN4CCCCC4)nc3cc2c1`, for which the fluorescence fold increase was 1.35.

As for `Cc1cc2cc(CN(Cc3cccs3)Cc3nnnn3CC3CCCO3)c(=O)[nH]c2cc1C` (stereo not given), the fluorescence fold increase is 1.42. For `Cc1cccc(N)c1SC1CCCCC1O` (stereo not given) the value was 1.03; for `Cc1cc(NC(=O)c2cc(-c3cccs3)on2)nn1Cc1ccc(Cl)cc1`, 2.04 (active).

For the compound `COc1ccc(NC(=O)c2ccc(OC)cc2)cc1`, the fluorescence fold increase is 1.13.

Turning to `CCOC(=O)N1CCN(C(=O)c2cc3c(-c4ccc(Cl)cc4)nn(C)c3s2)CC1`, the fluorescence fold increase was 1.19. `CCOC(=O)c1cc2occc2n1CC(=O)NC1CCC(C)CC1` (stereo not given): the fluorescence fold increase is 1.03. Regarding `CCc1nnc(NC(=O)c2cccs2)s1`, the fluorescence fold increase was 1. For `Cc1cccn2c(=O)c3cc(C(=O)NCc4ccccn4)n(C)c3nc12` the value was 5.03 (active); for `O=c1c(-c2ccc3c(c2)OCCO3)c(C(F)(F)F)oc2cc(O)cc(O)c12`, 1.07; for `O=C(Nc1ccccc1N1CCN(C(=O)c2ccccc2)CC1)c1ccc2c(c1)OCO2`, 1.1. For `CCn1c(=N)c(S(=O)(=O)c2ccc(F)cc2)cc2c(=O)n3ccccc3nc21` the value was 3.45 (active).

Take `Fc1ccc(-c2nnc3sc(-c4ccc5c(c4)OCO5)nn23)cc1`: the fluorescence fold increase is 2.05 (active).

For `CCOC(=O)N1CCN(C(=O)c2n[nH]c(=O)c3ccccc23)CC1`, the fluorescence fold increase was 1.04. Take `CCOC(=O)c1cc2cc(-c3c(C(=O)OCC)oc4cc(O)cc(O)c4c3=O)ccc2o1`: the fluorescence fold increase was 1.11. As to `Cc1ccc(C2c3c(oc4ccc(C)cc4c3=O)C(=O)N2CCCN2CCOCC2)cc1` (stereo not given), the fluorescence fold increase is 1.09. For `Cc1cc(C)c2c(n1)nn1c(-n3ccnc3)cc(C)nc21` the value was 3.27 (active). For `COc1ccc(-c2[nH]nc3c2C(c2ccncc2)C(C#N)=C(N)O3)cc1` (stereo not given) the value was 1.04; for `CCOC(=O)c1sc2nc(CSCC(=O)OCc3ccc(C(=O)OC)o3)[nH]c(=O)c2c1C`, 1.46; for `Cc1nc(SCC(=O)Nc2cc(C)on2)c2c(C)c(C)sc2n1`, 1.11. Turning to `COc1ccc(-c2nnc(SC(C)C#N)o2)cc1` (stereo not given), the fluorescence fold increase was 1.08. For `COc1cc2c(cc1NC(=O)CN1CCN(S(=O)(=O)c3ccc(F)cc3)CC1)oc1ccccc12` the value was 2.72 (active). For `CCn1nc(C(=O)OCC(=O)N2c3ccccc3CC2C)c2ccccc2c1=O` (stereo not given) the value was 1.05; for `c1ccc(-c2oc3ncnc(N4CCOCC4)c3c2-c2ccccc2)cc1`, 2.38 (active); for `Cc1ccc(-n2ncc3c(N4CCN(c5ccc(F)cc5)CC4)ncnc32)c(C)c1`, 1. Consider `CC1CCCN(C(=O)Cn2c(=O)oc3ccccc32)C1` (stereo not given), for which the fluorescence fold increase is 1.09. Take `COC(=O)c1sc(NC(=O)c2csc3c2CCCC3)nc1C`: the fluorescence fold increase was 1.25.
